From PubChem BioAssay (NCI)
Compounds without any hit were thinned out: in the full panel of roughly 83,000, 20% have a hit.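 Growth was measured after 48 h exposure to one concentration of compound in 96-well plates. Values under 10 count as active.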 A number with no mark means an inactive call.

What follows are compounds tested on BT-549 breast (assay: NCI-60 one-dose screen, 48 h (100 = growth as untreated, 0 = no growth, -100 = all killed)). Settings: 10 µM.
Procedure: Growth inhibition of the BT-549 human tumor cell line is measured as a screen for anti-cancer activity. Cells are grown in 96 well plates and exposed to the test compound for 48 hours. Compounds are tested at a single concentration, which is 10^-5 M for most compounds. The reported endpoint is percent growth (GI% or GIPRCNT), where numbers from 0 - 100% represent growth inhibition, and numbers from -100% - 0 represent cell death. For example, a value of 40 represents 60% growth inhibition. A value of 0 means no net growth occurred over the course of the experiment. A value of -40 indicates 40% of cells at the beginning of the experiment died by the end of the experiment. A value of -100 means all cells are dead at the end of the experiment.
NCI-60 Human Tumor Cell Lines Screen was performed using the standard one-dose NCI protocol, which is described in more detail at https://dtp.cancer.gov/discovery_development/nci-60/default.htm.
Compounds with GIPRCNT values below 10 were considered active. Activity score was based on GIPRCNT using the following formula: […]
Score is 0 for GIPRCNT values of 100 or above, 50 for GIPRCNT values of 0, and 100 for GIPRCNT values of -100.

Question: With O=S(=O)(O)c1ccc(Cl)c(Cl)c1 as the compound, how does the growth read?
Answer: 97.7%

Question: How did the growth turn out when O=c1[nH]c(O)c(/C=C2/C=Nc3ccccc32)[nH]1 was run?
Answer: 107%

Question: With CC1CCCCN1C(=S)Nc1ccc(S(=O)(=O)N2CCCCC2)cc1 (stereo not given) as the compound, how does the growth read?
Answer: 93.4%

Question: Which growth does the source give for Cc1ccc(C(=O)N/N=C/c2ccc3c(c2)OCO3)cc1 here?
Answer: 107%

Question: Cc1cc(NC(=O)CSCC(=O)O)no1 was tested. Which growth did it give?
Answer: 98.7%

Question: How did the growth turn out when COC(=O)/C=C1\Sc2cc(F)ccc2NC1=O was run?
Answer: 127%

Question: For S=c1[nH]ccn1-c1ccccc1Cl, which growth is on record?
Answer: 117%

Question: How did the growth turn out when Cc1ccc(Cl)cc1NC(=O)N(C)CCO was run?
Answer: 116%

Question: For COc1ccccc1C1OC2=Nc3cc(C)c(C)cc3NC2C1=O (stereo not given), which growth is on record?
Answer: 88.6%

Question: With CC(=O)OCC1=CC2OC(=O)C3=COC(OC4OC(CO)C(O)C(O)C4O)C1C32 (stereo not given) as the compound, how does the growth read?
Answer: 110%

Question: How did the growth turn out when CCCCOC(=O)c1ccc(C(C)C)cc1 was run?
Answer: 92.1%

Question: For CCCCC(O)c1ccccc1 (stereo not given), which growth is on record?
Answer: 110%

Question: CCCNC(=O)c1ccc(S(N)(=O)=O)cc1 was tested. Which growth did it give?
Answer: 120%

Question: With O=C(O)CCCc1ccccc1 as the compound, how does the growth read?
Answer: 105%

Question: How did the growth turn out when O=C(CN1CCNCC1)N1CCOCC1 was run?
Answer: 113%

Question: With COc1cc(C(=O)N/N=C/c2cccc([N+](=O)[O-])c2)cc(OC)c1OC as the compound, how does the growth read?
Answer: 58%

Question: For CCCCC1(CC)COC(CCC)OC1 (stereo not given), which growth is on record?
Answer: 106%

Question: For CCCCC/C=N/Nc1nc(C)cc(=O)[nH]1, which growth is on record?
Answer: 109%

Question: With CCN(CC)CCNc1ccc(CO)c2sc3ccccc3c(=O)c12 as the compound, how does the growth read?
Answer: 70%

Question: How did the growth turn out when CCOC(=O)CCCS(C)(=O)=O was run?
Answer: 100%

Question: With O=C(Nc1cc(-c2ccccc2)[nH]n1)c1ccc(Cl)cc1 as the compound, how does the growth read?
Answer: 83.5%

Question: Which growth does the source give for C=CC[N+](C)(C)C here?
Answer: 114%

Question: With CCOC(=O)C1=C(C)NC(=O)NC1c1cccs1 (stereo not given) as the compound, how does the growth read?
Answer: 123%

Question: For CC(C)(C)c1cc(O)c(C(C)(C)C)cc1O, which growth is on record?
Answer: 81.3%

Question: Which growth does the source give for CC(=O)Nc1c(C)cc(C)cc1C here?
Answer: 105%

Question: C#Cc1cccc(NC(=O)c2ccc(Cl)cc2Cl)c1 was tested. Which growth did it give?
Answer: 111%

Question: How did the growth turn out when CC1(C)/C(=C\CO)C2CCC1C2 (stereo not given) was run?
Answer: 102%

Question: CCC(C#N)(CC)c1ccccc1 was tested. Which growth did it give?
Answer: 100%

Question: Which growth does the source give for COc1cc2c(cc1O)CC[C@@H]1C2CC[C@@]2(C)C1CC[C@@H]2O (stereo not given in full) here?
Answer: 23.4%

Question: With NC(=S)N/N=C/c1ccc(N)cc1 as the compound, how does the growth read?
Answer: 96.3%

Question: Clc1ccc(-c2nnc(-c3cccc4ccccc34)o2)cc1 was tested. Which growth did it give?
Answer: 104%

Question: With O/N=C/c1ccc(O)cc1O as the compound, how does the growth read?
Answer: 103%

Question: For C=CC(O)CCC (stereo not given), which growth is on record?
Answer: 112%

Question: How did the growth turn out when CCCCCCCO was run?
Answer: 103%

Question: How did the growth turn out when CCN=c1cc2sc3cc(NCC)c(C)cc3nc-2cc1C was run?
Answer: 36.4%

Question: For CC(C)(C)n1nc(C2CC2)c(Br)c1NC(=O)c1ccccc1F, which growth is on record?
Answer: 110%

Question: For Cc1nc2ccccc2c2nnc(SCC(=O)N(Cc3ccccc3)c3ccccc3)n12, which growth is on record?
Answer: 87.2%

Question: How did the growth turn out when COC(=O)c1cccnc1 was run?
Answer: 85.5%

Question: With CCN(CC)C(=O)/C=C(/C)c1ccccc1 as the compound, how does the growth read?
Answer: 94.5%

Question: Which growth does the source give for CC(=O)OCCC(C)CCC=C(C)C (stereo not given) here?
Answer: 102%
